Measurements: PubChem BioAssay AID493073 (Broad Institute, 2011)
The whole screen tested about 1,200 compounds, of which about 810 (68%) were called active. No rule for the calls is given here. The set was probably picked from earlier hits. A selection follows. Potency and affinity values are given separately.

Assay: reducers of TRPM1 reporter luminescence, concentration series – cell-based, SK-MEL-5, cherry-picked, set 3, MITF inhibitor project, dose response (AID 493073)
Conditions: SK-MEL-5 TRPM1 promoter luciferase, 24 h; series mostly up to 35 µM; activity change, negative = inhibition: at the top concentration

Activity change, negative = inhibition, inactive:
CCN(CC)CC(=O)Nc1scc2c1c(=O)oc1ccccc12 129%
Fc1ccc(-c2nnc(-c3ccc(F)cc3)o2)cc1 47.1%
CCc1ccc(Nc2nc(C)cc(C)n2)cc1 83.9%
CCOC(=O)c1ccc(NC(=O)Cc2cccs2)cc1 77.7%
C/C(=C\c1ccccc1)C(=O)Nc1ccc(Cl)cn1 47.7%
O=C(N/N=C/C(Cl)=C\c1ccccc1)c1cccs1 64.5%
Brc1cccc(/C=N/Nc2nn[nH]n2)c1 -36.9%
Cc1ccc2cc(NC(=O)Cc3ccccc3)ccc2n1 76.3%
CN(c1cccc(NC(=O)COc2ccc(Cl)cc2Cl)c1)S(C)(=O)=O 40.2%
O=C(Nc1ccccc1)O/N=C/c1ccc(F)cc1 42.1%
O=C(N/N=C/c1ccccc1)c1ccco1 51.9%
O=C(C[n+]1cc(-c2ccc(F)cc2)n2c1CCC2)c1cccs1 47.1%
COc1ccc(C(=O)Nc2ccc3ccccc3c2)cc1OC 80.8%
COc1cc(-c2nnc(-c3ccco3)o2)ccc1OCc1ccccc1 46.7%
CCOC(=O)C1(Cc2ccccc2)CCCN(CCCn2cccn2)C1 (stereo not given) -1.67%
CCOc1ccc(-c2nnc(-c3cccs3)o2)cc1OCC 136%
O=C(COc1ccc2c(c1)CCC2)N1CCc2ccccc21 100%
O=C(Nc1ccccc1Cl)c1cc(=O)c2ccccc2o1 -80.1%
Oc1cc(NCc2cccnc2)ccc1-c1nc2ccccc2o1 15.3%
Cc1ccc2nc(-c3cccnc3)oc2c1 15.7%
CC(C)c1ccc(CNc2ncccn2)cc1 103%
COCc1nc(-c2ccc(-c3ccccc3)nc2OC)no1 6%
COc1cc(CN2CCC(Cc3ccccc3)CC2)cc(OC)c1OC 102%
COc1ccc(S(=O)NC2CCCCC2)c(OC)c1C (stereo not given) 21.7%
O=C(CCCCC(=O)NN=Cc1ccccc1O)NN=Cc1ccccc1O 23.5%
CC(C)C(NC(=O)OCc1ccccc1)C(=O)OCC(=O)N1CCCCC1 (stereo not given) 5.47%
Cc1ccc2c(COC(=O)c3n[nH]c4ccccc34)cc(=O)oc2c1 114%
N#Cc1ccc(-c2cccnc2)nc1SCC(=O)c1ccccc1 33.3%
O=C(CCCCl)NC(=S)Nc1ccc(N2CCOCC2)cc1 13.8%
CS(=O)(=O)c1ncc(Cl)c(C(=O)Nc2ccc3ccccc3c2)n1 -108%
CCNc1nc(N)c(C(=O)c2ccc(Cl)s2)s1 45.7%
COc1ccc(-c2nc(-c3ccncc3)no2)cc1OC 111%
c1ccc(OCc2nn3c(-c4ccccn4)nnc3s2)cc1 51%
COc1cccc(/C=N/NC(=O)CN2CC(c3ccccc3)CC2=O)c1OC (stereo not given) -2.27%
Cc1cc(/C=C(\C#N)C(=O)O)c(C)n1CC(C)C 8.27%
CSCCNC(=O)c1ccc2nc(Cc3ccccc3F)oc2c1 85.4%
O=C(Nc1ccc2nc(-c3ccccc3)[nH]c2c1)c1ccco1 128%
Cc1nc2ccc(NC(=O)c3ccco3)cc2nc1C 7.37%
Cc1nc(NC(=O)C2CC2)sc1C(=O)Nc1ccccc1Cl 64.3%
CN(C)c1ccc(/C=N\NC(=O)c2cccc3cc[nH]c23)cc1 27.5%
O=C(CSCc1c(F)cccc1F)Nc1ccccc1 134%
O=C(CCC1CCCN(C(=O)c2cc3ccccc3o2)C1)NCc1ccc(F)c(F)c1 (stereo not given) 3.79%
CN(C)CCCNc1nc2sc3c(c2c(=O)n1CCc1ccccc1)CCCCC3 -102%
CCOC(=O)C1CCCN(C(=O)C2CCN(S(=O)(=O)CC)CC2)C1 (stereo not given) 93%
N/C(=N\OC(=O)c1ccc(Cl)cc1Cl)c1ccncc1 21.6%
CC(C)S(=O)(=O)c1csc(C(=O)Nc2ccc(F)cc2)c1N 52%
C/C(=N\Nc1cc(N2CCOCC2)ncn1)c1ccccc1 65.8%
Cc1ccc(/C=c2/sc3n(c2=O)CCCN=3)o1 -79.4%
CCCCOc1ccc(-c2ncc([N+](=O)[O-])cn2)cc1 84.2%
Cc1ccc2oc(=O)n(CCCOc3ccccc3)c2c1 102%
CN(CC(=O)N1CCCCCC1)S(=O)(=O)c1ccccc1 43.9%
CC1CCN(C(=O)c2cc3ccccc3o2)CC1 102%
Nc1nnc(/C=C/c2ccccc2Cl)s1 39%
CC(=O)c1c(C)[nH]c(C(=O)Nc2ccc(C)c(C)c2)c1C -69.8%
CC(C)(C)OC(=O)N1CCN(C(=O)c2nc[nH]c2C(=O)N2CCN(c3ccccc3)CC2)CC1 -40.2%
NC(=O)c1ccccc1NC(=O)/C=C/c1cccc(Cl)c1 110%
C=CCN1C(=O)S/C(=C\c2ccc(N3CCOCC3)cc2C)C1=O 92%
Cc1cc(Cl)ccc1OCCCC(=O)N1CCOCC1 94.9%
O=Cc1ccc(N2Cc3ccccc3C2)cc1 35.6%
O=C1N=C(N2CCOCC2)S/C1=C\C=C/c1ccccc1 61.8%
CC(C)(C)N=Cc1cc(-c2ccccc2)sc1O 80.6%
CCOC(=O)c1cnc2c(ccc3ccccc32)c1N 7.22%
COCC(C)Nc1ncnc2c1cnn2-c1ccc(Cl)cc1 (stereo not given) 22.2%
c1ccc(-n2ncc3c(NCc4cccs4)ncnc32)cc1 10.2%
CCCCN=C(C)c1c(O)c2ccccc2oc1=O 114%
COc1ccccc1-c1nc(-c2ccc(C)nc2OC)no1 94.9%
COc1ccccc1-c1nnc(-c2ccc(C)cc2)o1 -51.6%
CCCCOC(=O)c1[nH]c(C)c(C(=O)OC)c1C -83.5%
CCOC(=O)c1cc2sccc2n1CC(=O)N1c2ccccc2CC1C (stereo not given) -77.9%
CCN(C(=O)c1ccco1)c1nc(-c2ccc(OC)cc2)cs1 42.3%
CS(=O)(=O)c1ccc2nc(NC(=O)c3ccccc3Br)sc2c1 25.9%
Cc1ccc(-c2noc(CN3CCCCC3)n2)cc1 132%
CCCCOc1ccc(-c2nnn(C(C)(C)C(=O)OC)n2)cc1 47.7%
COc1ccc(/C=N/N=C2/SCC(=O)N2Cc2ccccc2)cc1 -76.4%
O=[N+]([O-])c1ccccc1OCCCOc1cccc2cccnc12 124%
C=CCOc1ccc(/C=C/C(C)=N\O)cc1 95.6%
COc1ccc(C(=O)/C=C(\C)Nc2ccc3c(c2)OCO3)cc1 32.1%
O=C(CSc1ccccn1)c1ccc2c(c1)OCO2 40.3%
CCOC(=O)C1(Cc2cccc(OC)c2)CCCN(C(=O)CSC)C1 (stereo not given) 115%
N#Cc1nc(/C=C/c2ccccc2)oc1NCCCN1CCOCC1 71.7%
Cc1cc(C(=O)Nc2ccc([N+](=O)[O-])cn2)cs1 76.1%
CC(=O)c1cccc(Nc2nc(-c3cccnc3)cs2)c1 104%
Cc1cc(O)ccc1Nc1nc(-c2cccnc2)cs1 72.3%
Cc1nc2cc(NC(=O)Nc3cccc([N+](=O)[O-])c3)ccc2n1C 78.1%
C/C(=N/N=C(/C)c1cccs1)c1cccs1 34.9%
Cc1nn(C)cc1/C=C/C(=O)c1cccs1 107%
C/C(=N/Nc1nc(C)c(C)s1)c1cccc([N+](=O)[O-])c1 93.8%
CCCN1C(=O)c2ccc(C(=O)Nc3cc(C)ccc3O)cc2C1=O 90.1%
CC1Cc2cc(-c3csc(N)n3)ccc2O1 (stereo not given) 79.4%
COc1ccc(Nc2oc(-c3ccc(OC)cc3)nc2C#N)cc1 108%
CC(=O)Nc1ccc2c(c1)ncn2-c1ccccc1 63.4%
O=C1c2ccccc2CN1c1ccccc1 101%
N#Cc1cnc2sc3ccccc3n2c1=N 66.7%
CC1(C)CC(=O)c2cnc(N3CCc4ccccc43)nc2C1 66.5%
O=C(NCCSc1ccccc1)c1ccccc1F 88.7%
COc1ccc(-c2nc3n(c2C)Cc2ccccc2-3)cc1 17.8%
COc1ccc(-c2cc(-c3ccccc3O)[nH]n2)cc1OC 112%
COc1ccc(C(=O)Nc2nc3ccc(OC)cc3s2)cc1 41.9%
CCOC(=O)c1ccc(NC(=O)c2ccnn2C)cc1 86.7%
CCCOc1ccc(C(=O)Nc2ccc3c(c2)OCCO3)cc1 4.15%
CCOC(=O)c1ccc(NC(=O)CC2SCCNC2=O)cc1 (stereo not given) 60.9%
Cc1ccc(NC(=O)c2ccc(OCC3CCCO3)cc2)c(C)c1 (stereo not given) -25.5%
COc1cc(/C=N/N=C(N)N)ccc1OCc1ccc(Cl)cc1 -110%
Cc1ccc2nc(-c3ccncc3)[nH]c2c1 39.9%
CC(=O)N/C(N)=N/c1nc(=O)c2ccccc2s1 58.1%
COc1ccc(NC(=O)c2scc(S(=O)(=O)C(C)C)c2N)cc1 81.7%
COc1ccc(/C=N/NC(=O)Cc2cccs2)cc1 97.3%
CCOc1ccc(N(CC(=O)Nc2ccc(OC)cc2)S(C)(=O)=O)cc1 55.1%
Nc1c(-c2ccc(Cl)cc2)nnn1-c1ccccc1 98.5%
CCSc1nc2c(cnn2-c2ccccc2)c(=O)n1N 14.1%
CCn1nccc1C(=O)Nc1ccc(C)c(C)c1 101%
O=C(CCNc1ccccc1)c1ccc2c(c1)OCO2 131%
C=CCn1cccc(C(=O)Nc2ccc(C)c(Cl)c2)c1=O 113%
O=C(Nc1ccc(F)c(Cl)c1)c1ccc2c(c1)OCO2 54.8%
O=C(Cn1cnc2ccccc2c1=O)Nc1ccc2c(c1)OCCO2 -35.9%
Cc1cccc(N(O)C(=O)Nc2cccc(Cl)c2)c1 69.6%
CC(O)CNC(=O)C1CCN(Cc2ccc(OCc3ccccc3)cc2)CC1 (stereo not given) 93.9%
Nc1nc2ccccc2n1/N=C/c1ccc(-c2ccccc2)o1 117%
Cc1c(/C=C/C(=O)c2ccc(Cl)s2)cnn1C -44%
CCCCOC(=O)Nc1ccc2c(C)cc(=O)oc2c1 109%
Cc1ccc(NC(=O)c2cc(-c3cccs3)on2)cc1 74.4%
Cc1cc(C)c2sc(N(CCCN(C)C)C(=O)COc3ccc(Cl)cc3)nc2c1 -102%
Cc1ccc2nc(N(CCCN(C)C)C(=O)c3ccc4c(c3)CCCC4)sc2c1 -110%
CC(=O)N/C(N)=N/c1nc2cc(C)ccc2o1 28.1%
CCOC(=O)c1cn2nc(Oc3ccccc3)ccc2n1 31.2%
Cc1cn(CCC(=O)Nc2ccccc2N2CCOCC2)c2ccccc12 108%
Clc1c(-c2ccccc2)nc2ccccn12 89.1%
C=CCNC(=O)Cn1nnc(-c2ccc(-c3ccc(OC)cc3)cc2)n1 -35.5%
CCOC(=O)CSc1nc2cc(OCC)ccc2cc1C#N 123%
O=C(Cn1cnc2c(oc3ccccc32)c1=O)c1ccccc1 96.8%
c1ccc(Cc2cc(-c3ccccc3)on2)cc1 108%
O=[N+]([O-])c1c(NCCCO)cc(Sc2ccc(Cl)cc2)c2nonc12 -93.6%
CC1CC2(C)Oc3ccccc3CC2C(C)C1CNCCCN(C)C (stereo not given) -98.7%
Cc1cc(C)c2c(N)c(C(=O)N/N=C/c3cccnc3)sc2n1 81%
O=[N+]([O-])c1cccc(/C=N/Nc2ncc(Br)cn2)c1 123%
Cc1ccc(NC(=O)c2cc3cccc([N+](=O)[O-])c3[nH]2)cc1 28.5%
N/C(CS(=O)(=O)c1ccccn1)=N\OC(=O)c1ccccc1Cl 48.9%
O=C(CC(=O)c1ccccc1)Nc1ccccn1 -11.2%
COc1ccc(NC(=O)c2cc3ccccc3[nH]2)cc1 88.3%
COC(=O)[C@@H](C)NC(=O)c1ccc2oc(CCc3ccccc3)nc2c1 92.7%
